Here are results for 91 molecules from PubChem BioAssay AID504848 (National Center for Advancing Translational Sciences (NCATS), 2011).

SMILES strings stand for the structures. Out of some 2,300 compounds screened, about 1,400 (61%) were called active. Not shown: some 29% with an inconclusive outcome. So high a share suggests a set chosen from earlier hits. This is one part of the list. Unmarked numbers belong to inactive results. The call rests on the fitted dose curve; in most records, active means well fitted inhibition curve with a large enough effect; inconclusive means small, poorly fitted or top-dose-only effect, or effect the other way; inactive means no such curve, though single readings can be large or run the other way.
On the % scale 0 is the no-effect control and ±100 the full control effect; potency means the concentration at half of the fitted maximal effect.

This assay can be described thus: Confirmation screen for delayed death inhibitors of the malarial parasite plastid, 96 hour incubation. Further: nearly all actives have a fitted effect of over 60% in size. The note with it: P. falciparum luciferase growth in erythrocytes; series mostly up to 28.7 µM; activity change, negative = inhibition: at the top concentration. In short, it runs like this:
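Erythrocytes infected with luciferase-expressing P. falciparum (2% hematocrit, 0.1% parasitemia final) in RPMI 1640 with 0.5% Albumax, exposed to compounds 96 h at 37 C, 5% CO2. Growth inhibition read as decreased luciferase luminescence.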
With `C=CCNC(=O)c1onc(CSc2ccc(Cl)cc2)c1C(=O)O`, the “activity change, negative = inhibition” value was -15.9%.

In the case of `O[C@@H]1[C@@H](O)C=C2CCN3Cc4cc5c(cc4[C@H]1C23)OCO5` (stereo partly specified), the Potency was 1.58 µM (active).

In the case of `O=C(NC1CCCN(Cc2ccc(Cl)cc2)C1)c1cnc2ccccn2c1=O` (stereo unspecified), the Potency is 11.2 µM (active).

For `CC(=O)c1ccc(N/N=C(/C(N)=O)C2=NC(C)(C)Cc3ccccc32)cc1`, the Potency was 6.31 µM (active).

In the case of `O=C(NC1C=CS(=O)(=O)C1)c1sc2ccccc2c1Cl` (stereo unspecified), the Potency is 0.398 µM (active).

Regarding `C=CCN1C(=O)[C@@H]2Cc3c([nH]c4ccccc34)C(c3ccc(O)cc3)N2C1=S` (stereo partly specified), the Potency is 12.6 µM (active).

For `COc1ccc(-c2nnc3ccc(SCC(=O)Nc4nc5ccc(C)cc5s4)nn23)cc1OC`, the Potency was 0.158 µM (active).

As to `CC(C)CC1c2[nH]c3ccccc3c2CCN1CCCn1cccn1` (stereo unspecified), the Potency is 8.91 µM (active).

Consider `CC(C)(C)NC(=O)CSc1nnc(-c2ccccc2)c(-c2ccccc2)n1`, for which the Potency is 14.1 µM (active).

As to `C/C=C(\C)C(=O)NCCN1C2=NC[C@H](C(C)C)N2C[C@H]1Cc1ccc(O)cc1`, the Potency is 5.62 µM (active).

With `Brc1c(CSc2nc3ccccc3s2)nc2ncccn12`, the Potency is 6.31 µM (active).

Take `CCC(C)[C@H](NC(=O)[C@H](Cc1ccccc1)n1c(=O)[nH]c2ccccc2c1=O)C(=O)NCC1CCC(C(=O)O)CC1` (stereo partly specified): the Potency is 11.2 µM (active).

`C[n+]1ccn(CC(=O)c2ccc(Cl)cc2)c1`: the Potency is 14.1 µM (active).

As for `COc1ccc(/C=C/C(=O)c2ccc([N+](=O)[O-])o2)cc1OC`, the Potency was 11.2 µM (active).

As for `CCCSc1nc2c(cnn2-c2ccccc2)c(=O)[nH]1`, the “activity change, negative = inhibition” value is -11.6%.

For `Cc1nn(C(C)C(=O)NCCC2=CCCCC2)c(=O)c2nn(-c3ccccc3)c(C)c12` (stereo unspecified), the Potency was 11.2 µM (active).

As for `COc1ccc(N2CCN(CCCn3c(=S)[nH]c4ccccc4c3=O)CC2)cc1`, the Potency is 12.6 µM (active).

On to `COc1ccc2c(c1)c(CC(=O)Nc1nnc(C3CC3)s1)c(C)n2C(=O)c1ccc(Cl)cc1`, for which the Potency was 10 µM (active).

For `CCCCCn1c(=O)c2ccccc2n2c(CCl)nnc12`, the Potency is 6.31 µM (active).

On to `NC1=NC[C@H](Cc2ccc(O)cc2)N1CCc1cccc(F)c1`, for which the Potency was 3.16 µM (active).

Turning to `NC(=O)COc1ccc(NC(=O)CC23CC4CC(CC(C4)C2)C3)cc1`, the Potency is 11.2 µM (active).

Consider `CCN(CCN1CCCC1)C(=O)c1cc(COc2ccccc2SC)on1`, for which the Potency is 12.6 µM (active).

Consider `Cn1nnnc1Sc1ncnc2scc(-c3ccc[nH]3)c12`, for which the Potency is 11.2 µM (active).

Consider `COc1cccc(NC(=O)CN2C(=O)NC3(CCCc4ccccc43)C2=O)c1` (stereo unspecified), for which the Potency was 3.98 µM (active).

Consider `COc1ccccc1C1CCCN1Cc1nc(-c2ccc(C)s2)oc1C` (stereo unspecified), for which the Potency is 14.1 µM (active).

For `CN(CCNC(=O)c1ccc(CS(=O)(=O)c2ccc(Br)cc2)o1)CCc1ccccc1`, the Potency was 2 µM (active).

For `CCOc1ccc(CCn2c(-c3ccco3)nc3ccccc3c2=O)cc1OCC`, the Potency is 10 µM (active).

On to `O=S(=O)(c1cnc[nH]1)N1CCN(C(c2ccc(F)cc2)c2ccc(F)cc2)CC1`, for which the Potency is 11.2 µM (active).

For the molecule `COc1ccccc1N1CCN(C(=O)c2noc(C(C)C)c2[N+](=O)[O-])CC1`, the Potency is 8.91 µM (active).

Take `COc1ccccc1C(=O)Nc1ccc2nc3n(c(=O)c2c1)CCCC3`: the Potency is 3.55 µM (active).

Consider `O=C(N/N=C/c1cccn1-c1ccc([N+](=O)[O-])cc1)c1cccnc1`, for which the Potency is 11.2 µM (active).

Regarding `CCC/C(C#CCCN1C(=O)c2ccccc2C1=O)=C1/c2ccccc2C(=O)N1c1ccccc1`, the Potency was 5.01 µM (active).

As to `Cn1nc(CC(=O)Nc2ncc(Br)s2)c2ccccc2c1=O`, the Potency is 7.94 µM (active).

With `CN1c2ccccc2C(C)(C)C12CC(c1ccc(S(=O)(=O)N3CCCCC3)cc1)=NO2` (stereo unspecified), the Potency was 5.01 µM (active).

Regarding `Cc1cc(C)nc(SCC(=O)c2ccc(C)c(C)c2)n1`, the Potency is 12.6 µM (active).

Regarding `COc1ccccc1Nc1nnc(SCC(=O)Nc2nc(-c3ccc(F)cc3)cs2)s1`, the Potency was 10 µM (active).

For the molecule `O=C(C[n+]1cccc(CNC(=O)c2ccc(OC(F)F)cc2)c1)Nc1ccc(SC(F)F)cc1`, the Potency was 1 µM (active).

As to `COc1ccc(Cl)cc1C(=O)Nc1ccncc1`, the Potency was 12.6 µM (active).

For the molecule `O=C(CSc1c2c(nc3ccc(Cl)cc13)CCCC2)NCCCN1CCOCC1`, the Potency was 10 µM (active).

As for `O=C(CCl)NCCN1C(=O)S/C(=C\c2cccnc2)C1=O`, the Potency is 5.01 µM (active).

In the case of `CC1CN(c2nc(-c3ccc(Br)cc3)nnc2-c2ccccc2)CC(C)N1` (stereo unspecified), the Potency was 2.82 µM (active).

As to `Cn1c(CCN2CCCC2)nc2cc(NS(=O)(=O)c3ccccc3)ccc21`, the Potency was 3.55 µM (active).

`O=C(CCl)Nc1cccc2ncccc12`: the Potency is 3.55 µM (active).

As for `Cc1ccc(-c2csc(SCC(=O)c3c(N)n(C4CC4)c(=O)[nH]c3=O)n2)cc1`, the “activity change, negative = inhibition” value was -17.4%.

Consider `COc1cccc(NC(=O)CSc2nc3ccccc3nc2N2CCCC2)c1`, for which the Potency was 12.6 µM (active).

Consider `CCC(=O)N1CCN(c2ccc(NC(=O)c3ccc([N+](=O)[O-])o3)cc2Cl)CC1`, for which the Potency is 7.94 µM (active).

In the case of `COc1cc2cc(CN(Cc3cccs3)C(=S)Nc3ccc(C)cc3)c(=O)[nH]c2cc1OC`, the Potency is 10 µM (active).

With `COC(=O)c1cn(C)c2ccc(S(=O)(=O)N3CCCC3)cc2c1=O`, the “activity change, negative = inhibition” value is -13.2%.

For the molecule `COc1ccc(Nc2cccc(Cl)c2)c(C(=O)O)c1`, the “activity change, negative = inhibition” value is -20.8%.

For `Cc1ccc(S(=O)(=O)Nc2cccc3ncccc23)s1`, the Potency is 3.98 µM (active).

As to `COc1ccccc1NC(=S)NCc1cccs1`, the “activity change, negative = inhibition” value was -10.1%.

As to `CCN(CC)C(=O)CSc1nc(COc2ccccc2)nc2ccccc12`, the Potency is 11.2 µM (active).

On to `Cc1nn(CCCC(=O)NCc2ccco2)c(=O)c2nn(-c3ccccc3)c(C)c12`, for which the Potency is 11.2 µM (active).

For `CC1CCN(C(=O)C2CCCN(c3ncnc4c3nc3n4CCCCC3)C2)CC1` (stereo unspecified), the Potency is 11.2 µM (active).

Consider `CCOc1ccccc1NC(=O)c1cc(S(=O)(=O)NCc2ccco2)ccc1F`, for which the Potency is 11.2 µM (active).

Turning to `Cc1cc(=O)nc2c3ccccc3n(CC(=O)NCCC3=CCCCC3)n12`, the Potency is 8.91 µM (active).

Regarding `Cc1cc(NC(=O)COC(=O)c2c(Cl)cccc2Cl)no1`, the “activity change, negative = inhibition” value was -11.4%.

Turning to `O=C(CSc1c2c(nc3ccccc13)CCCC2)NCc1ccco1`, the “activity change, negative = inhibition” value was -8%.

For the molecule `O=C(CCN1C(=O)c2ccccc2C1=O)C1=NN[C@@H]2C(=O)N(c3ccc(F)cc3)C(=O)[C@H]12`, the “activity change, negative = inhibition” value is 22.9%.

In the case of `O=S(=O)(Nc1cccc2ncccc12)c1cccs1`, the Potency was 3.55 µM (active).

For `N=C(N)c1ccc(/C=C/c2ccc(C(=N)N)cc2O)cc1`, the Potency was 0.251 µM (active).

Consider `CCOC(=O)c1cc(-c2ccccc2)sc1NC(=O)C(C)OC(=O)c1cccnc1Cl` (stereo unspecified), for which the Potency was 6.31 µM (active).

On to `O=C(c1ccc(CS(=O)c2ccccc2Cl)o1)N1CCCCCC1` (stereo unspecified), for which the Potency was 5.62 µM (active).

As for `C#CCOCCOCCOCCNc1nc(N2CCN(C(=O)Cn3cc(CCCCN)nn3)CC2)nc(N2CCN(C(=O)[C@H](C)n3cc(CCCN=C(N)N)nn3)CC2)n1`, the Potency is 1 µM (active).

As for `O=C(N/N=C/c1ccccn1)c1cc([N+](=O)[O-])cc([N+](=O)[O-])c1`, the Potency was 3.16 µM (active).

Turning to `O=c1[nH]c(=O)n(Cc2ccco2)c2c1C(C(F)(F)F)(C(F)(F)F)N=C(CCc1ccccc1)N2`, the Potency was 6.31 µM (active).

As to `COc1cccc(F)c1C(C[N+](=O)[O-])c1c(N)n(C)c(=O)n(C)c1=O` (stereo unspecified), the Potency was 3.98 µM (active).

Consider `O=C(CCl)Nc1c2c(nn1-c1ccccc1)CSC2`, for which the Potency is 2.24 µM (active).

With `CC(=O)c1c(C)[nH]c(C(=O)COC(=O)COc2ccccc2F)c1C`, the “activity change, negative = inhibition” value is -8.16%.

Consider `CCOc1ccc2c(c1)OC(c1ccccc1)(C(F)(F)F)NC2=O` (stereo unspecified), for which the Potency was 1.41 µM (active).

Take `O=C(CCl)Nc1ccc2c(c1)OCO2`: the Potency was 2.51 µM (active).

In the case of `Brc1cccc(OCCCCN2CCCCC2)c1`, the Potency is 12.6 µM (active).

Take `CC(C)(C)C1C/C(=C/c2ccccn2)C(=O)/C(=C/c2ccccn2)C1` (stereo unspecified): the Potency is 0.158 µM (active).

Turning to `CC(C)C[C@H](NC(=O)c1[nH]cnc1C(=O)N[C@@H](Cc1ccccc1)C(=O)OC(C)(C)C)C(=O)OC(C)(C)C`, the Potency is 6.31 µM (active).

For the molecule `CCOC(=O)c1cnc2c(C)c(Cl)ccc2c1NCCCN1CCOCC1`, the Potency was 0.282 µM (active).

With `CCOc1cc([N+](=O)[O-])cc(/C=N/NC(=O)c2c(-c3ccccc3)noc2C)c1O`, the Potency is 14.1 µM (active).

On to `Cc1ccccc1CN(C)Cc1cc(=O)oc2c(C)c(C)ccc12`, for which the Potency was 15.8 µM (active).

On to `COc1ccc(C(=O)CC(SCC(NC(C)=O)C(=O)O)c2ccc(Cl)cc2)cc1OC` (stereo unspecified), for which the Potency was 11.2 µM (active).

Take `CCOC(=O)c1ccc(N2N=C(C)/C(=C/C=C/c3ccco3)C2=O)cc1`: the Potency was 5.62 µM (active).

With `Cn1nccc1C(=O)N1CCc2c([nH]c3ccccc23)C1c1ccc(F)cc1` (stereo unspecified), the Potency is 6.31 µM (active).

`O=C(CNC(=O)c1cccc(F)c1)N/N=C/c1ccc([N+](=O)[O-])s1`: the “activity change, negative = inhibition” value is -105%.

For the molecule `O=c1cc(CSc2nc(NCc3ccccc3)c3ccccc3n2)nc2ccc(Cl)cn12`, the Potency is 3.55 µM (active).

On to `Nc1ccccc1SSc1ccccc1N`, for which the Potency is 7.94 µM (active).

In the case of `Cc1ccc(S(=O)(=O)Nc2ccc(C(=O)Nc3ccncc3)cc2)cc1`, the Potency was 12.6 µM (active).

Consider `CCOC(=O)C1CCCCN1Cc1cccc(OCc2ccccc2)c1` (stereo unspecified), for which the Potency is 12.6 µM (active).

Consider `CCN(CC)CCNC(=O)C1c2cc(OC)c(OC)cc2C(=O)N2CCc3ccccc3C12` (stereo unspecified), for which the Potency is 2.24 µM (active).

`COc1ccc2c(CC(=O)OCC(=O)Nc3cccc(S(N)(=O)=O)c3)coc2c1`: the “activity change, negative = inhibition” value was -6.15%.

`O=C(/C=C/c1ccc(Cl)c(Cl)c1)NCCCn1ccnc1`: the Potency was 12.6 µM (active).

Consider `CC(=O)Nc1cccc(C(=O)/C=C/c2ccc(C)cc2)c1`, for which the Potency is 15.8 µM (active).

Consider `CN(Cc1cccc(Cl)c1Cl)C(=O)c1ccc(NC(=O)CC#N)cc1`, for which the Potency was 4.47 µM (active).

With `Cc1cc(C)cc(NC(=O)c2ccc(CN3CCc4ccccc4C3)cc2)c1`, the Potency was 11.2 µM (active).
